# SENP8 block-1: SENP8 protease inhibition. Q96LD8. purified SENP8, Z-RLRGG-aminoluciferin cleavage, luminescence. inhibition, % at 10 µM. 1.2% of 330,000 active. AID 2540; in the data active = inhibition above about 50%
# SENP8 block-2: blocks human SENP8 cleavage of Nedd8 substrate; 0.64% of 360,000 active; inhibition, % at 20 µM; AID 602440; recombinant SENP8, Nedd8 substrate fluorescence; Q96LD8; in the data active = inhibition mostly above about 40%, no sharp cut-off; inactive = mostly below about 27%
# Platelet DG rel: modulates dense granule release in human platelets | 0.22% of 300,000 active | human platelet-rich plasma, SFLLRN dense granule ATP release, luminescence | inhibition, %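 (compounds screened at 7.5 µM in platelet-rich plasma)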;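 active = mean replicate score, as percent of positive control, at or above 50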
# SENP6 inh: inhibitors of human SENP6 protease | Q9GZR1 | Recombinant SENP6 catalytic domain, aminoluciferin luminescence | inhibition, % at 10 µM | 1.8% of 330,000 active;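 active = inhibition above about 50% at the single tested dose, limit read from the data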;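 note: plate controls were DMSO wells with enzyme for no effect and DMSO wells lacking enzyme for full effect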
# Target sequence (Q9GZR1 628-1112 limits assumed): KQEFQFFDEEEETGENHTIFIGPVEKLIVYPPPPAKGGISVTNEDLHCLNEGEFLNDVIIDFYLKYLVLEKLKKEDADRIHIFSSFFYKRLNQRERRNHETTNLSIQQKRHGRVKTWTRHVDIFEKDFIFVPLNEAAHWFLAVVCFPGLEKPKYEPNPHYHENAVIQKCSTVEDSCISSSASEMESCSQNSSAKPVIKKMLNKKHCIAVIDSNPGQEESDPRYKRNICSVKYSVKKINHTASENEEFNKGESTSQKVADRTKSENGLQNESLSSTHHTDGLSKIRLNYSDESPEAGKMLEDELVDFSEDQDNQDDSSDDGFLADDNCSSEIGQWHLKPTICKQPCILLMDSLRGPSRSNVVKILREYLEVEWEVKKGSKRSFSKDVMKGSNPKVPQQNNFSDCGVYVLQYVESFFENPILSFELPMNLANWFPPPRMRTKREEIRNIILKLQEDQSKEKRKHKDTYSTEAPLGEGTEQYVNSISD
# SENP7 inh: blocks the human protease SENP7; Q9BQF6; recombinant SENP7, Z-RLRGG-aminoluciferin luminescence, 40 min; inhibition, % at 5 µM; 1.5% of 330,000 active; AID 434973;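 active = inhibition above about 50% at the single test dose, limit read from the data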;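 note: plate controls were DMSO with enzyme for no effect and no enzyme buffer wells for full effect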
# SENP8 confirm: confirmation of human SENP8 protease inhibitors; shares compounds with SENP7 inh; Recombinant SENP8, Z-RLRGG-aminoluciferin luminescence, 60 min; inhibition, % at 12.5 µM; 40% of 6,200 active; AID 488912;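 active = mean inhibition across replicates above about 50%, limit read from the data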
# SENP6 confirm: confirmation of human SENP6 protease inhibitors | AID 488915 | inhibition, % at 12.5 µM | shares compounds with SENP7 inh | 58% of 6,200 active | recombinant SENP6, Z-RLRGG-aminoluciferin luminescence
# SENP7 confirm: human SENP7 inhibition, confirmed | inhibition, % at 12.5 µM | AID 488917 | recombinant SENP7, Z-RLRGG-aminoluciferin luminescence, 40 min | 69% of 6,200 active | shares compounds with SENP7 inh
# Casp3 select: inhibits human caspase-3 in SENP selectivity test. inhibition, % at 12.5 µM. purified caspase-3, Z-DEVD-aminoluciferin luminescence, 60 min. shares compounds with SENP7 inh. AID 488918. 60% of 6,200 active;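 active = mean inhibition above about 50%, limit read from the data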;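 note: plate controls were enzyme with DMSO for no effect and wells without caspase-3 for full effect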
# Luc interf: luminescence interference (SENP counter-screen). shares compounds with SENP7 inh. Pre-incubated SENP8/Z-RLRGG-aminoluciferin, luciferase luminescence interference. inhibition, % at 12.5 µM. 39% of 6,200 active. AID 488919;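 active = mean inhibition above about 50% when retested at one dose, limit read from the data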;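 note: plate controls were DMSO wells with completed reaction for no effect and substrate without enzyme for full effect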
# Numbers without * were called inactive; . = no result shown. In the library only some 2.4% were active in any assay of this set; here they are far more common.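 Rule for the calls, unless noted: active = mean inhibition above about 50% in the one-dose retest (limit read from the data); inactive = the rest.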
SMILES,SENP8 block-1,SENP8 block-2,Platelet DG rel,SENP6 inh,SENP7 inh,SENP8 confirm,SENP6 confirm,SENP7 confirm,Casp3 select,Luc interf
CN(C)c1ccc(/C=C/c2nc3ccccc3c(=O)[nH]2)cc1,93*,-234,37,-12,95*,47,90*,103*,96*,38
Cc1ccc(CC(C(=O)O)C(C)C(=O)Nc2ccc(F)cc2)cc1 (centres undefined),-5,13,0,-11,2,.,.,.,.,.
COc1cccc(CNC(=O)c2ccc(C)c(S(=O)(=O)N3CCCCC3)c2)c1,0,6,8,4,0,.,.,.,.,.
Cc1cc(C)cc(NC(=S)Nc2cccc3ccccc23)c1,59*,-391,3,71*,26,-3,2,1,6,7
CCOC(=O)CC/C(C)=N\N=C1\SC(CC(=O)O)C(=O)N1c1ccccc1 (centres undefined),-1,3,-13,-5,8,.,.,.,.,.
O=C1C2C3C=CC(CC3)C2C(=O)N1c1ccc(Br)cc1 (centres undefined),.,11,.,.,.,.,.,.,.,.
CN1C(=O)/C(=C/c2ccc(C(=O)Nc3ccc(O)cc3C(=O)O)cc2)SC1=S,96*,26,22,93*,60*,62*,97*,70*,98*,29
Cc1occc1C(=O)N/N=C/c1ccc(N(C)C)cc1,96*,-450,78*,96*,98*,11,100*,104*,99*,98*
Cc1cccc(C)c1NC(=O)C1(C)CSCC(=O)N1CC(C)C (centres undefined),.,15,.,.,.,.,.,.,.,.
COc1ccc(-c2nc3ccccc3[nH]2)cc1,95*,-25,38,94*,97*,96*,98*,103*,98*,96*
O=C(O)c1ccccc1NCc1ccco1,-15,-252,-5,-16,-3,.,.,.,.,.
COc1ccc([C@@H](OC)[C@@]2(Cc3ccc(O)cc3)N=C(N)N(C)C2=O)cc1,6,7,.,-4,-5,.,.,.,.,.
C(=C\c1ccco1)/c1nc2ccccc2[nH]1,10,-348,34,-11,-1,.,.,.,.,.
CCOc1ccc(C2Nc3cccc4cccc(c34)N2)cc1OC,2,24,4,-26,4,.,.,.,.,.
CCOC(=O)c1cc2c(=O)c3cc(C)ccc3oc2nc1C,71*,-20,4,45,92*,25,31,32,60*,10
N/C(=N\OC(=O)c1cccc(F)c1)c1ccccn1,81*,8,7,90*,91*,91*,93*,101*,97*,90*
OCc1cc(Br)ccc1OCc1nc2ccccc2s1,-7,-7,4,17,15,.,.,.,.,.
CCOc1ccc(N(CC(=O)Nc2nccs2)S(=O)(=O)c2c(C)[nH]c(=O)[nH]c2=O)cc1,-4,12,-18,10,3,.,.,.,.,.
Cc1ccc(C)c(NC(=S)NNC(=O)c2csc3c2CCCC3)c1,8,17,2,16,24,.,.,.,.,.
COC(=O)/C=c1\sc2ncnn2c1=O,7,16,8,85*,6,6,1,-4,-3,-2
COc1cc(-c2nnc(-c3cccs3)o2)cc(OC)c1OC,-6,-481,-2,-1,-4,.,.,.,.,.
N/C(=N\OC(=O)c1cccc(Br)c1)c1ccccc1,67*,14,-2,72*,86*,67*,73*,97*,82*,26
CCN(CC)S(=O)(=O)c1ccc(C(=O)Nc2cc(S(=O)(=O)N3CCOCC3)ccc2O)cc1,-1,21,.,-8,2,.,.,.,.,.
COc1ccc(C(=O)Nc2ccc(N3CCCCC3)cc2)cc1Br,-9,17,-15,8,68*,-5,0,8,8,4
CN(C(=O)OC(C)(C)C)c1ccc(-c2nc3ccccc3s2)cc1,95*,-488,17,100*,100*,95*,97*,100*,93*,46
SMILES,SENP8 block-1,SENP8 block-2,Platelet DG rel,SENP6 inh,SENP7 inh,SENP8 confirm,SENP6 confirm,SENP7 confirm,Casp3 select,Luc interf
O=S(=O)(NCc1csc(-c2cccs2)n1)c1cccc(C(F)(F)F)c1,2,-232,3,-16,7,.,.,.,.,.
COc1ccc(NC(C)C(=O)N/N=C/c2ccccc2OCc2ccc(Br)cc2)cc1 (centres undefined),9,28,16,16,5,.,.,.,.,.
CC(=O)OC1(C(C)=O)CCC2C3CC(Cl)C4=CC(=O)CCC4(C)C3CCC21C (centres undefined),.,0,.,.,.,.,.,.,.,.
CC1=NN(c2ccc(Br)cc2)C(=O)/C1=C/c1cccs1,1,43*,22,75*,70*,-28,-14,-7,-10,-9
Cc1cc(C(=O)Nc2ccc(Br)cn2)sc1C,84*,-2,.,84*,87*,81*,87*,97*,78*,64*
O/C(=C\c1nc2ccccc2[nH]1)c1cccs1,33,-99,1,61*,20,40,74*,66*,38,46
Cc1ccc(NC(=O)Nc2cccc(F)c2)nc1,12,7,0,52*,53*,5,26,36,38,12
COc1ccc(C)cc1NC(=O)c1sc2ncn(CC(=O)N3CCCCC3)c(=O)c2c1C,1,-12,15,3,-7,.,.,.,.,.
Cc1ccc(NC(=O)Nc2nc3ccccc3s2)cc1NC(=O)Nc1nc2ccccc2s1,5,10,-14,11,-3,.,.,.,.,.
COC(=O)c1cccc(NC(=O)CCNC(=O)c2ccco2)c1,-14,9,1,5,-8,.,.,.,.,.
Cc1cc(O)c2c(c1)C(=O)c1cc(O)cc(O)c1C2=O,94*,26,5,97*,80*,96*,98*,102*,94*,81*
COC(=O)[C@]1(C)N[C@H](CN(C)C(=O)Nc2ccc(Cl)cc2)[C@@H]2C(=O)N(C)C(=O)[C@@H]21,-16,-5,.,-14,-5,.,.,.,.,.
CCCc1c(Cc2cccc(F)c2)ncn1Cc1cccc(-c2ccccc2)c1,.,-10,.,.,.,.,.,.,.,.
CCOc1ccc(C(=O)N[C@H](C(=O)Nc2ccc(S(=O)(=O)Nc3nccs3)cc2)C(C)C)cc1,1,-8,.,-9,8,.,.,.,.,.
Cc1ccc(C(=O)/C=C/C(=O)c2ccc(C)cc2)cc1,0,16,27,-13,11,.,.,.,.,.
COc1ccc(C(=O)Nc2ccc(N3CCOCC3)cc2)cc1OC,82*,23,66*,89*,89*,58*,86*,97*,95*,20
CC1(C)CCC(=O)N2CC[C@H]3C[C@H](OC(=O)Nc4ccccc4)C[C@@H]1[C@H]32,56*,15,6,69*,73*,49,52*,87*,77*,69*
C(=N\Nc1nc(-c2ccccc2)cs1)/c1cccs1,31,-68,2,64*,2,63*,65*,88*,33,0
